Screens as filed in PubChem.
D1 agonist – Allosteric Agonists of the Human D1 Dopamine Receptor: qHTS; activation, % at 2 µM; AID 504660, 2011; D(1A) dopamine receptor (Homo sapiens), P21728; 1% of 360,000 active; HEK293 T-REx D1 cells, calcium flux, agonist mode
Target sequence (P21728 whole entry, looked up): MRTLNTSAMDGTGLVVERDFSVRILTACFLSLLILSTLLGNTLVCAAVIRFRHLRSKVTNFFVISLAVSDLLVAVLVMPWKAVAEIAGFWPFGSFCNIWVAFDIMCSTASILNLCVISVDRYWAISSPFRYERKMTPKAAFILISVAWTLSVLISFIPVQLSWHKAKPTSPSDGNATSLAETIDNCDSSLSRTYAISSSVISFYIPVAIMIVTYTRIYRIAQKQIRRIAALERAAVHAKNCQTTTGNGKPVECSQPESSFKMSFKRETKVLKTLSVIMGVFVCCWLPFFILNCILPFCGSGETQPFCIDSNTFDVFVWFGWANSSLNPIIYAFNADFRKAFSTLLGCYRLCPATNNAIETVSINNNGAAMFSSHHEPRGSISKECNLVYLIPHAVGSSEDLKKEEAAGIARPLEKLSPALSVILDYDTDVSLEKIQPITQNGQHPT
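Inducible HEK293 T-REx D1 cells, force-coupled to calcium signalling, were plated at 4000 cells/well with tetracycline and held overnight at 30 C. After no-wash calcium dye loading, compound-evoked calcium rise over 180 s flagged agonists.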
D1 antag – Antagonist of Human D 1 Dopamine Receptor: qHTS; D(1A) dopamine receptor (Homo sapiens), P21728; HEK293 TREx D1 cells, calcium flux, dopamine EC80; stronger effect = lower value; activity change, negative = inhibition, % at 10 µM; 3.2% of 360,000 active; AID 504652, 2011; in the data active = activity change below about -30%
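Antagonism measured as reduced calcium response to an EC80 dopamine addition following 180 s compound pre-read; cells were inducible HEK293 Trex D1 plated overnight at 30 C, read kinetically at 1 cycle/sec.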
D1 potentiator – Potentiators of Human D1 Dopamine Receptor: qHTS. potentiation, % at 10 µM. 0.036% of 360,000 active. HEK293 TREx D1 cells, calcium flux, dopamine EC20 potentiation. D(1A) dopamine receptor (Homo sapiens), P21728; in the data active = potentiation above about 30%
TRHR PAM – qHTS for Small Molecule Agonists and Allosteric Enhancers of Human TRH Receptor: Primary Screen for Enhancers | AID 493056, 2011 | enhancement, % at 2 µM | Thyrotropin-releasing hormone receptor (Homo sapiens), P34981 | TRHR cells, fluo-8 calcium fluorescence, EC20 TRH enhancement | 0.66% of 360,000 active; in the data active = enhancement above about 30%
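TRHR-expressing cells loaded with fluo-8 calcium dye were read kinetically (ex 480/em 530) during compound addition, then stimulated with an EC20 of TRH (10 nM final). Enhancement of the Gq-mediated intracellular calcium response was scored.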
TRHR ag – qHTS for Small Molecule Agonists and Allosteric Enhancers of Human TRH Receptor: Primary Screen for Agonists; Thyrotropin-releasing hormone receptor (Homo sapiens), P34981; TRHR cells, calcium flux fluo-8, FDSS agonist mode; activation, % at 2 µM; 0.18% of 360,000 active
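In this calcium-flux screen, cells bearing human TRHR are dye-loaded with fluo-8, baselined for 10 cycles, then exposed to library compounds; positive kinetic calcium responses during the agonist phase mark hits, with TRH as control.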
Numbers stand for hits; n = inactive; x = no result shown. An excerpt weighted towards active compounds, which were near 4.7% of everything screened. Rule as the data show it, unless noted: active = activation above about 30%; inactive = the rest.

SMILES | D1 agonist | D1 antag | D1 potentiator | TRHR PAM | TRHR ag
COCCn1c(C)cc(C(=O)CSc2cc(C)c3ccccc3n2)c1C | n | -38 | n | n | n
CCc1cccc(CC)c1NC(=O)CN1CCc2cc(OC)c(OC)cc2C1 | n | n | n | n | n
COc1cc(/C=C2/C(=N)N3C(=NC2=O)SN=C3S(C)(=O)=O)ccc1OS(=O)(=O)c1ccccc1 | n | n | n | n | n
COc1ccc(/C=N/NC(=O)c2cccnc2)cc1CN1CCOCC1 | n | n | n | n | n
CCCCNc1nc2c(S(=O)(=O)c3ccc(C)c(C)c3)nnn2c2ccsc12 | n | -77 | n | n | n
COc1ccc(CNC(=O)c2ccc(N3CCCC3)c(NC(=O)NCc3ccc(C)cc3)c2)cc1 | n | n | n | n | n
CC(=O)c1cccc(NC(=O)Cc2ccc(NC(=O)N3CCCCc4ccccc43)cc2)c1 | n | n | n | n | n
O=C(c1cccc(C(F)(F)F)c1)N1CCCCCC1 | n | -56 | n | n | n
CC(=O)c1ccc(NC(=O)Cc2cccs2)cc1 | n | n | n | n | n
COC(=O)c1ccccc1NC(=O)C1CCN(C(=O)c2ccc(OC)cc2)CC1 | n | -33 | n | n | n
CCn1c(CNC(=O)c2cc(OC)c(OC)c(OC)c2)cc2ccccc21 | n | n | n | n | n
COc1cccc(-c2nc(SCc3ccc(C)cc3)n3[nH]c(=O)cc3n2)c1 | n | n | n | n | n
CC(NCCC1(Cc2ccccc2Cl)CCOC(C)(C)C1)c1cccs1 (centres undefined) | 47 | n | n | n | n
O=CN1CCN(C(=S)NC(=O)c2ccc(Cl)cc2)CC1 | n | n | n | 38.5 | n
NC(=O)NC(=O)COC(=O)CN1C(=O)C2CCCCC2C1=O (centres undefined) | n | n | n | 35.6 | n
Cc1[nH]c2ccccc2c1SCCNC(=O)c1ccc(F)cc1 | n | -34 | n | n | n
COC(=O)c1cc(=O)n(CCc2ccc(OC)cc2)c(=Nc2ccc(F)c(Cl)c2)s1 | n | -60 | n | n | n
O=C(NCc1ccco1)c1ccc2c(c1)N(Cc1ccc(F)cc1)C(=O)c1ccccc1S2(=O)=O | n | n | n | n | n
CCn1c2ccccc2c2cc(CNCc3ccc(OC)cc3OC)ccc21 | 94 | n | n | n | n
COc1ccccc1C(=O)NC(=S)NNC(=O)c1sc2ccccc2c1Cl | 199 | n | n | n | 36
COC(=O)c1ccc(CN(Cc2ccc(OC)c(OC)c2)S(=O)(=O)c2cc(C(=O)Nc3cccc(C)c3)ccc2F)cc1 | n | n | n | n | n
CSCCC(NC(=O)COc1ccccc1)C(=O)N1CCN(c2ccccc2O)CC1 (centres undefined) | n | n | n | n | n
CCCC[n+]1ccn(-c2nc3ccccc3nc2[N-]S(=O)(=O)c2ccc(Cl)cc2)c1 | n | -40 | n | n | n
Cc1ccc(C(=O)c2cn(CC(=O)NCc3ccccc3Cl)c3nc(C)ccc3c2=O)cc1 | n | n | n | n | n
CCc1cccc(C)c1NC(=O)Cn1nc(C)c2nn(-c3ccc(Cl)cc3)c(C)c2c1=O | n | n | n | n | n
SMILES | D1 agonist | D1 antag | D1 potentiator | TRHR PAM | TRHR ag
CCOC(=O)N1CCC(NC(=O)CCCC(=O)O)CC1 | n | -33 | n | n | n
CCOc1ccc(CN2C(=O)c3ccccc3Sc3ccc(C(=O)OC)cc32)cc1 | n | n | n | n | n
O=C1[C@H]2[C@@H](c3ccc(Cl)cc3)N3C(=O)N(c4cccc(Cl)c4)C(=O)[C@@]3(Cc3ccccc3)[C@H]2C(=O)N1C1CCCCC1 | n | n | n | n | n
Cc1ccc(C)c(NC(=S)NNC(=O)c2ccco2)c1 | n | -35 | n | n | n
CC(C)(C)C(=O)CN1C(=O)NC2(CCc3ccccc32)C1=O (centres undefined) | n | n | n | n | n
COc1ccc(N2CC(O)(c3ccc(F)cc3)[N+]3=C2CCCC3)cc1 (centres undefined) | n | n | n | n | n
CSc1ccccc1NC(=O)c1ccncc1 | n | n | n | n | n
COc1ccc(C(=O)N(C)CC2CCN(CCc3cccc(C(F)(F)F)c3)CC2)cc1C | n | -48.6 | n | n | n
O=C(CN1CCC(n2nnc3cc(F)ccc32)CC1)Nc1ccccc1N1CCOCC1 | n | -71 | n | n | n
N#C/C(=C\c1ccc(O)cc1)C(=O)NCc1cccc(Cl)c1 | 53 | n | n | n | n
COc1ccc(Cn2c(C(=O)O)c(CNCCc3cc(OC)ccc3OC)c3ccc(C)cc32)cc1 | n | n | n | n | n
CC(C)c1ccc(NC(=O)CN2C(=O)COc3ccc(S(=O)(=O)Nc4ccccc4)cc32)cc1 | n | n | n | n | n
CCCCNc1nc2c(S(=O)(=O)c3ccc(Cl)cc3)nnn2c2ccsc12 | n | -51 | n | n | n
COc1ccccc1OCC(=O)N(Cc1nc(-c2ccc(Cl)cc2)no1)C(C)C | n | -35 | n | n | n
CCCCc1c(C(=O)O)cc(OC)cc1C(=O)O | n | n | n | n | n
CCc1ccc(N=Nc2ccc(O)c3[nH]cnc23)cc1 | 40 | x | n | n | n
COC(=O)c1cc(NC(=O)CSc2nnc(N)s2)ccc1Cl | n | n | n | 34 | n
Cc1cc(=O)[nH]c(-n2[nH]c(C)cc2=O)n1 | n | n | n | n | n
CCC(=O)N1CCN(c2ccc(NC(=O)c3cc4ccccc4o3)cc2Cl)CC1 | n | n | n | n | n
COc1ccc(-c2noc(N3CCC(C(=O)Nc4ccc(OC)cc4OC)CC3)n2)cc1 | n | -31.4 | n | n | n
CCN(CC)c1ccc(NC(=O)COCc2cc(-c3ccc4c(c3)OCO4)on2)c(C)c1 | n | n | n | n | n
COc1ccc(C(=O)NNC(=O)C2CCCO2)cc1 (centres undefined) | n | -31 | n | n | n
Cc1noc2ncnc(Oc3cc(Cl)ccc3Cl)c12 | n | x | n | n | n
Cc1cc(C)n(-c2nc3nonc3nc2Nc2cccc(C)c2C)n1 | n | -32 | n | n | n
